Measurements reported in PubChem BioAssay AID1159580 (chemical genetic matrix, 2015).
Where “and” joins values, the source holds several entries; their conditions need not be identical. Identical values can stand only once. The whole screen tested about 5,500 compounds, of which about 2,000 (36%) were called active. Inconclusive results (about 18%) are left out. No stated cut-off is given here; in the data, active means normalized growth mostly below about 0.91 (no sharp cut-off); inconclusive means no clear call, values can overlap the other calls; inactive means mostly above about 0.92. This is one part of the list.

Assay: chemical genetic growth profiling, strain panel (AID 1159580);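 further: tested at 20 µM; growth read once vehicle control cultures reached saturation at 30 °C; 1 = growth at the plate median or of vehicle wells; lower values mean less growth of the strain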
Conditions: S. cerevisiae deletion strains, growth OD

Measured: normalized growth

CCCN(CCC)C(=O)C(CCC(=O)O)NC(=O)c1ccccc1 (stereo not given)
inactive: locus YAL013W, strain DEP1, hits give low values 0.996 and 1.01 | locus YAL021C, strain ccr4, hits give low values 0.98 | locus YAL026C, strain drs2, hits give low values 0.987 | locus YAL030W, strain snc1, hits give low values 1 | locus YAL040C, strain CLN3, hits give low values 1 | locus YBL061C, strain skt5, hits give low values 0.983 | locus YBR009C, strain hhf1, hits give low values 0.992 | locus YBR021W, strain FUR4, hits give low values 1.01 | locus YBR023C, strain chs3, hits give low values 0.992 | locus YBR171W, strain sec66, hits give low values 0.98 | locus YBR229C, strain ROT2, hits give low values 0.999 | locus YBR231C, strain swc5, hits give low values 0.979 | locus YBR279W, strain paf1, hits give low values 0.979 | locus YCL011C, strain gbp2, hits give low values 0.983 | locus YCL016C, strain dcc1, hits give low values 1.01 | locus YCL029C, strain bik1, hits give low values 0.985 | locus YCL061C, strain MRC1 (second series), hits give low values 1 | locus YCL061C, strain MRC1, hits give low values 0.994 | locus YCL069W, strain vba3, hits give low values 0.996 | locus YCR088W, strain abp1, hits give low values 0.98 | locus YDL005C, strain med2, hits give low values 0.99 | locus YDL035C, strain GPR1, hits give low values 1.02 | locus YDL040C, strain nat1, hits give low values 0.993 | locus YDL074C, strain BRE1, hits give low values 0.987 | locus YDL101C, strain DUN1, hits give low values 0.994 | locus YDL134C, strain PPH21, hits give low values 0.996 | locus YDL185W, strain tfp1, hits give low values 0.958 | locus YDL192W, strain arf1, hits give low values 0.979 | locus YDR001C, strain nth1, hits give low values 0.973 | locus YDR069C, strain doa4, hits give low values 0.993 | locus YDR101C, strain arx1, hits give low values 0.994 | locus YDR137W, strain rgp1, hits give low values 1.02 | locus YDR150W, strain NUM1, hits give low values 0.991 and 0.999 | locus YDR159W, strain sac3, hits give low values 0.935 | locus YDR162C, strain NBP2, hits give low values 1 | locus YDR195W, strain ref2 1.02 | locus YDR297W, strain sur2, hits give low values 0.987 | locus YDR318W, strain mcm21, hits give low values 0.994 | locus YDR334W, strain swr1, hits give low values 0.962 | locus YDR335W, strain msn5, hits give low values 0.981 | locus YDR363W, strain ESC2, hits give low values 1.01 | locus YDR388W, hits give low values 1 | locus YDR392W, strain spt3, hits give low values 0.986 | locus YDR502C, strain sam2, hits give low values 1.01 | locus YEL003W, strain gim4, hits give low values 0.997 | locus YEL037C, strain rad23, hits give low values 0.982 | locus YEL061C, strain CIN8 (second series), hits give low values 0.965 | locus YEL061C, strain CIN8, hits give low values 0.992 | locus YER002W, strain NOP16, hits give low values 0.986 | locus YER015W, strain faa2, hits give low values 0.989 | locus YER016W, strain bim1, hits give low values 0.992 | locus YER110C, hits give low values 0.991 | locus YER111C, strain swi4, hits give low values 0.996 | locus YER155C, strain BEM2 (second series), hits give low values 0.985 | locus YER155C, strain BEM2, hits give low values 1 | locus YER167W, strain BCK2, hits give low values 0.993 | locus YFR010W, strain ubp6, hits give low values 0.982 | locus YGL078C, strain dbp3, hits give low values 0.996 | locus YGL086W, strain mad1, hits give low values 1.01 | locus YGL167C, strain pmr1, hits give low values 0.986 | locus YGL173C, strain kem1, hits give low values 0.982 | locus YGL227W, strain vid30, hits give low values 0.986 | locus YGL240W, strain doc1, hits give low values 0.987 | locus YGL248W, strain PDE1, hits give low values 1.01 | locus YGL253W, strain hxk2, hits give low values 0.982 | locus YGR078C, strain PAC10, hits give low values 0.984 and 1.01 | locus YGR135W, strain pre9, hits give low values 0.989 | locus YGR229C, strain SMI1, hits give low values 1.02 | locus YGR252W, strain gcn5, hits give low values 1.13 | locus YHR013C, strain ard1, hits give low values 1.01 | locus YHR027C, strain rpn1, hits give low values 0.982 | locus YHR030C, strain SLT2, hits give low values 0.992 | locus YHR079C, strain IRE1 (second series), hits give low values 0.991 | locus YHR079C, strain IRE1, hits give low values 0.979 | locus YHR094C, strain hxt1, hits give low values 0.943 | locus YHR129C, strain ARP1, hits give low values 0.998 | locus YHR142W, strain chs7, hits give low values 0.977 | locus YHR200W, strain rpn10, hits give low values 0.989 | locus YIL066C, strain RNR3, hits give low values 0.994 | locus YIL073C, strain SPO22, hits give low values 0.93 | locus YIL125W, strain kgd1, hits give low values 0.985 | locus YIR030C, strain dcg1, hits give low values 0.988 | locus YJL092W, strain hpr5, hits give low values 0.997 | locus YJL095W, strain BCK1 (second series), hits give low values 0.968 | locus YJL095W, strain BCK1, hits give low values 0.968 and 0.993 | locus YJL115W, strain asf1, hits give low values 0.99 | locus YJL129C, strain trk1, hits give low values 0.968 | locus YJL134W, strain LCB3, hits give low values 1 | locus YJL154C, strain vps35, hits give low values 0.962 | locus YJL164C, strain tpk1, hits give low values 1 | locus YJL166W, strain qcr8, hits give low values 0.983 | locus YJL168C, strain set2, hits give low values 0.985 | locus YJL187C, strain SWE1 (second series), hits give low values 0.982 | locus YJR043C, strain POL32, hits give low values 0.985 | locus YJR066W, strain TOR1, hits give low values 0.926
